Measured values as given in PubChem BioAssay AID1159580 (chemical genetic matrix, 2015).
In all, about 5,500 compounds went through this assay and about 2,000 (36%) were called active. Another 18% or so got no clear call; they are omitted. Rule as the data show it: active = normalized growth mostly below about 0.91 (no sharp cut-off); inconclusive = no clear call, values can overlap the other calls; inactive = mostly above about 0.92. Some of the results follow.

Test: chemical genetic growth profiling, strain panel (AID 1159580);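 also: tested at 20 µM; growth read once vehicle control cultures reached saturation at 30 °C; 1 = growth at the plate median or of vehicle wells; lower values mean less growth of the strain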
Settings: growth OD

Measured: normalized growth

COc1cc(-c2coc3cc(OC)c(OC)c(OC)c3c2=O)cc(OC)c1OC
inactive: S. cerevisiae deletion strains, locus YJR066W, strain TOR1, active compounds read low 0.99 | S. cerevisiae deletion strains, locus YJR075W, strain HOC1, active compounds read low 0.975 | S. cerevisiae deletion strains, locus YKL009W, strain mrt4, active compounds read low 0.98 | S. cerevisiae deletion strains, locus YKL068W, active compounds read low 0.988 | S. cerevisiae deletion strains, locus YKL085W, strain MDH1 (second series), active compounds read low 0.973 | S. cerevisiae deletion strains, locus YKL085W, strain MDH1, active compounds read low 0.973 | S. cerevisiae deletion strains, locus YKL160W, strain elf1, active compounds read low 0.994 | S. cerevisiae deletion strains, locus YKR001C, strain vps1, active compounds read low 1.02 | S. cerevisiae deletion strains, locus YKR026C, strain gcn3, active compounds read low 0.997 | S. cerevisiae deletion strains, locus YKR091W, strain srl3, active compounds read low 1 | S. cerevisiae deletion strains, locus YLL001W, strain dnm1, active compounds read low 0.96 | S. cerevisiae deletion strains, locus YLL026W, active compounds read low 0.996 | S. cerevisiae deletion strains, locus YLL041C, strain sdh2, active compounds read low 0.996 | S. cerevisiae deletion strains, locus YLR027C, strain aat2, active compounds read low 1.01 | S. cerevisiae deletion strains, locus YLR039C, strain RIC1, active compounds read low 1 | S. cerevisiae deletion strains, locus YLR058C, strain SHM2, active compounds read low 0.99 | S. cerevisiae deletion strains, locus YLR102C, strain apc9, active compounds read low 1 | S. cerevisiae deletion strains, locus YLR113W, strain HOG1, active compounds read low 0.98 | S. cerevisiae deletion strains, locus YLR221C, strain rsa3, active compounds read low 0.997 | S. cerevisiae deletion strains, locus YLR258W, strain gsy2, active compounds read low 0.989 | S. cerevisiae deletion strains, locus YLR262C, strain YPT6 (second series), active compounds read low 0.972 | S. cerevisiae deletion strains, locus YLR262C, strain YPT6, active compounds read low 1.01 | S. cerevisiae deletion strains, locus YLR268W, strain sec22, active compounds read low 1.03 | S. cerevisiae deletion strains, locus YLR320W, strain mms22, active compounds read low 1.01 | S. cerevisiae deletion strains, locus YLR330W, strain CHS5, active compounds read low 0.998 | S. cerevisiae deletion strains, locus YLR342W, strain FKS1 (second series), active compounds read low 1.08 | S. cerevisiae deletion strains, locus YLR342W, strain FKS1, active compounds read low 1.01 | S. cerevisiae deletion strains, locus YLR357W, strain rsc2, active compounds read low 0.953 | S. cerevisiae deletion strains, locus YLR370C, strain arc18, active compounds read low 0.997 | S. cerevisiae deletion strains, locus YLR371W, strain rom2, active compounds read low 1.01 | S. cerevisiae deletion strains, locus YLR384C, strain iki3, active compounds read low 0.982 | S. cerevisiae deletion strains, locus YLR418C, strain cdc73, active compounds read low 0.984 | S. cerevisiae deletion strains, locus YML016C, strain PPZ1, active compounds read low 1 | S. cerevisiae deletion strains, locus YML032C, strain rad52, active compounds read low 1.01 | S. cerevisiae deletion strains, locus YML120C, strain ndi1, active compounds read low 0.997 | S. cerevisiae deletion strains, locus YML124C, strain tub3, active compounds read low 0.989 | S. cerevisiae deletion strains, locus YMR058W, strain fet3, active compounds read low 1.01 | S. cerevisiae deletion strains, locus YMR078C, strain ctf18, active compounds read low 1.01 | S. cerevisiae deletion strains, locus YMR125W, strain sto1, active compounds read low 0.992 | S. cerevisiae deletion strains, locus YMR129W, active compounds read low 0.989 | S. cerevisiae deletion strains, locus YMR205C, strain PFK2, active compounds read low 1.01 | S. cerevisiae deletion strains, locus YMR223W, strain ubp8, active compounds read low 0.998 | S. cerevisiae deletion strains, locus YMR231W, strain pep5, active compounds read low 0.987 | S. cerevisiae deletion strains, locus YMR307W, strain GAS1, active compounds read low 1.13 | S. cerevisiae deletion strains, locus YNL067W, strain RPL9B, active compounds read low 0.973 | S. cerevisiae deletion strains, locus YNL071W, strain lat1, active compounds read low 1 | S. cerevisiae deletion strains, locus YNL183C, strain NPR1, active compounds read low 0.984 | S. cerevisiae deletion strains, locus YNL209W, strain ssb2, active compounds read low 1 | S. cerevisiae deletion strains, locus YNL233W, strain BNI4, active compounds read low 0.982 | S. cerevisiae deletion strains, locus YNL248C, strain rpa49, active compounds read low 0.983 | S. cerevisiae deletion strains, locus YNL250W, strain rad50, active compounds read low 0.944 | S. cerevisiae deletion strains, locus YNL271C, strain bni1, active compounds read low 0.995 | S. cerevisiae deletion strains, locus YNL298W, strain CLA4, active compounds read low 0.996 | S. cerevisiae deletion strains, locus YNL307C, strain MCK1, active compounds read low 1 | S. cerevisiae deletion strains, locus YNL322C, strain KRE1 (second series), active compounds read low 0.998 | S. cerevisiae deletion strains, locus YNR049C, strain mso1, active compounds read low 1 | S. cerevisiae deletion strains, locus YNR052C, strain pop2, active compounds read low 0.977 | S. cerevisiae deletion strains, locus YOL012C, strain htz1 1.11 | S. cerevisiae deletion strains, locus YOL147C, strain pex11, active compounds read low 0.998 | S. cerevisiae deletion strains, locus YOR001W, strain rrp6, active compounds read low 0.997 | S. cerevisiae deletion strains, locus YOR061W, strain CKA2, active compounds read low 1.01 | S. cerevisiae deletion strains, locus YOR069W, strain VPS5, active compounds read low 0.989 | S. cerevisiae deletion strains, locus YOR070C, strain gyp1, active compounds read low 0.991 | S. cerevisiae deletion strains, locus YOR080W, strain dia2, active compounds read low 0.995 | S. cerevisiae deletion strains, locus YOR083W, strain WHI5, active compounds read low 0.996 | S. cerevisiae deletion strains, locus YOR106W, strain vam3, active compounds read low 0.988 | S. cerevisiae deletion strains, locus YOR136W, strain idh2, active compounds read low 0.993 | S. cerevisiae deletion strains, locus YOR144C, strain elg1, active compounds read low 0.997 | S. cerevisiae deletion strains, locus YOR184W, strain ser1, active compounds read low 1.08 | S. cerevisiae deletion strains, locus YOR231W, strain MKK1, active compounds read low 1.04 | S. cerevisiae deletion strains, locus YOR265W, strain rbl2, active compounds read low 1.01 | S. cerevisiae deletion strains, locus YOR270C, strain vph1, active compounds read low 1.01 | S. cerevisiae deletion strains, locus YOR290C, strain snf2, active compounds read low 1.01 | S. cerevisiae deletion strains, locus YOR316C, strain cot1, active compounds read low 0.99 | S. cerevisiae deletion strains, locus YPL051W, strain arl3, active compounds read low 0.994 | S. cerevisiae deletion strains, locus YPL055C, strain LGE1, active compounds read low 1.03 | S. cerevisiae deletion strains, locus YPL078C, strain atp4, active compounds read low 0.998 | S. cerevisiae deletion strains, locus YPL106C, strain sse1, active compounds read low 0.984 | S. cerevisiae deletion strains, locus YPL240C, strain hsp82, active compounds read low 1 | S. cerevisiae deletion strains, locus YPL256C, strain CLN2, active compounds read low 1.03 | S. cerevisiae deletion strains, locus YPR119W, strain clb2, active compounds read low 0.975 | S. cerevisiae deletion strains, locus YPR141C, strain kar3, active compounds read low 0.972 | S. cerevisiae deletion strains, locus YPR163C, strain tif3, active compounds read low 1 | S. cerevisiae deletion strains, locus YPR167C, strain met16, active compounds read low 0.995 | S. cerevisiae deletion strains, strain wtn01, active compounds read low 1.03 | S. cerevisiae strains, strain wild type, active compounds read low 1.02
